In PubChem BioAssay AID434926 (Sanford-Burnham Center for Chemical Genomics, 2010):
Some of the results follow. A number with no mark means an inactive call.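 The calls were made as follows: active = at least twofold enzyme activation in any of six single-dose repeats, which the averaged readout prints as negative percent; inactive = the rest.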

Target: Intestinal-type alkaline phosphatase (Homo sapiens) (UniProt P09923)
Experiment: human IAP activators, confirmation, biochemical, luminescence, single concentration, uHTS hits (AID 434926)
Conditions: purified IAP, CDP-Star luminescence, 30 min; at 8.3 µM; hits give low values

Sequence of Intestinal-type alkaline phosphatase (Homo sapiens) (P09923 whole entry, looked up): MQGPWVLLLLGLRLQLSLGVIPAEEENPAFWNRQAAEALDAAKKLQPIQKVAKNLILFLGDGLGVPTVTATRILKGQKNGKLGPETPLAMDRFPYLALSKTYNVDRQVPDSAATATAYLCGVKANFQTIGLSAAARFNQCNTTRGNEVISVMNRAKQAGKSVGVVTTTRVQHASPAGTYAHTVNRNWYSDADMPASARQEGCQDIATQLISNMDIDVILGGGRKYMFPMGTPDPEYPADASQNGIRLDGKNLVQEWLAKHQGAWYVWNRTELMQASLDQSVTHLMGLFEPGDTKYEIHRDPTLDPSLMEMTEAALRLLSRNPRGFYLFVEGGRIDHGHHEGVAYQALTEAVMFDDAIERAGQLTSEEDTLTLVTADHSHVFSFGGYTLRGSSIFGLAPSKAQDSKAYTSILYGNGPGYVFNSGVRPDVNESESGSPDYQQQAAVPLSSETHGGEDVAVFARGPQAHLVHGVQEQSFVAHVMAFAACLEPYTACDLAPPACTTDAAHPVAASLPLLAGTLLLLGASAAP

SMILES | activation (%Activity, negative = activation) [%]
CN(c1ccccc1)c1ccc([N+](=O)[O-])c2nonc12 | -1.35
COc1ccccc1N=Nc1c(O)[nH]c(=S)[nH]c1=O | 4.66
